High-throughput results from PubChem BioAssay.
D2 PAM-1 = HTS Assay for Positive Allosteric Modulators of the Human D2 Dopamine Receptor: Primary Screen for Potentiators | D(2) dopamine receptor (Homo sapiens), P14416 | HEK293 T-REx D2, calcium flux, EC20 dopamine potentiation | 0.34% of 340,000 active | AID 485347, 2010 | potentiation, % at 10 µM;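 active means potentiation over 3 SD above the plate norm, cut at about 30% in these data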
Target sequence (P14416 whole entry, looked up): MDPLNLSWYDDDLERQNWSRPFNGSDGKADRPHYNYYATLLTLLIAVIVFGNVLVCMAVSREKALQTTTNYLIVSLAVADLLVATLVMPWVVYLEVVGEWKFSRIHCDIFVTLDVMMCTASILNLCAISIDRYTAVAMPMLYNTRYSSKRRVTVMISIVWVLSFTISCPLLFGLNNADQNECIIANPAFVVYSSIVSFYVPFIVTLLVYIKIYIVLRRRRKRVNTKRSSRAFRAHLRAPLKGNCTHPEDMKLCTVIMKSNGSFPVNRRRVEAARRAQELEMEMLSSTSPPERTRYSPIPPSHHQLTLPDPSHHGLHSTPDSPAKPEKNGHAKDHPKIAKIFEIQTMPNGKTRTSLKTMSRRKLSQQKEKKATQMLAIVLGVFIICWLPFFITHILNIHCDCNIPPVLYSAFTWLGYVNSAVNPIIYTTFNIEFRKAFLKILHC
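Calcium flux readout, no-wash dye, 1 read/s. Inducible HEK293 Trex D2 line, overnight 30 C. Compound alone 180 s (agonist flags), then EC20 dopamine, another 180 s to score potentiation.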
Anesthetic bind = qHTS Assay for Identification of Novel General Anesthetics | apoferritin/1-aminoanthracene competitive binding, fluorescence | Potency, µM (titrated, usually from 77.5 µM), most hits filed as inhibitors | 0.074% of 350,000 active | Ferritin light chain (Equus caballus), P02791 | AID 485281, 2010; further: nearly all actives have a fitted effect of over 20% in size
Target sequence (P02791 2-175 limits assumed): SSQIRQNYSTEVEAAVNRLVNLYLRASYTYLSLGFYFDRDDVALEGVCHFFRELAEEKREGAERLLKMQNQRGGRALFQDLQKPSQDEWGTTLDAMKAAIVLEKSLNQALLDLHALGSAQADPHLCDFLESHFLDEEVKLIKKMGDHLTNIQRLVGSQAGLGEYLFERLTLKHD
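Read-out: endpoint 1-AMA fluorescence, excitation 380 nm and emission 535 nm, after compounds sit 10 min at room temperature with 10 uM horse-spleen apoferritin in 50% saturated 1-AMA/PBS. Values come from four-parameter Hill fits.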
D2 antagonist = HTS Assay for Allosteric Antagonists of the Human D2 Dopamine Receptor: Primary Screen for Antagonists; inhibition, % at 10 µM; D(2) dopamine receptor (Homo sapiens), P14416; 2% of 340,000 active; AID 485344, 2010; HEK293 TREx D2 cells, calcium flux, dopamine EC80; in the data active means inhibition above about 30%; inactive means below that, where a call was filed
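Overnight-induced (tetracycline, 30 C) HEK293 T-REx cells carrying force-coupled D2 receive a no-wash calcium dye, then compound, then EC80 dopamine at 180 s; signals are read kinetically throughout.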
D2 PAM-2 = Beta-Arrestin HTS for Positive Allosteric Modulators of the Human D2 Dopamine Receptor: Potentiators; DiscoveRx D2 beta-arrestin cells, luminescence, 90 min; 100% = 57 uM dopamine signal; potentiation, % (no concentration beside the values); 0.23% of 360,000 active; in the data active means potentiation above about 50%; inconclusive means mostly about 30% to 49%
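D2 cells co-treated with compound plus 50 nM dopamine (EC20) for 90 min at 37 deg C to detect potentiation. Beta-arrestin recruitment was read as enzyme-fragment luminescence after 1 h at ambient temperature. Full response was set by 57 uM dopamine.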
D2 ag-1 = HTS Assay for Allosteric Agonists of the Human D2 Dopamine Receptor: Primary Screen for Agonists; D(2) dopamine receptor (Homo sapiens), P14416; HEK293 T-REx D2 cells, calcium flux agonist mode; activation, % at 2 µM; 0.53% of 340,000 active;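 active means activation over 3 SD above normal in the single-dose calcium agonist read, cut at about 30% in these data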
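Agonism is scored from calcium flux in a force-coupled, inducible HEK293 cell line expressing D2, read kinetically for 180 s after compound addition against dopamine controls.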
D2 ag-2 = Beta-Arrestin HTS for Positive Allosteric Modulators of the Human D2 Dopamine Receptor: Agonists; D(2) dopamine receptor (Homo sapiens), P14416; DiscoveRx PathHunter D2 beta-arrestin, luminescence, 90 min; 100% = 57 uM dopamine signal; activation, % (concentration not given with the values); 0.084% of 360,000 active; AID 624465, 2012; in the data active means activation above about 40%; inconclusive means between about 15% and that limit
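DiscoveRx PathHunter D2 beta-arrestin cells (2,100/well) attached overnight, then compound-stimulated 90 min at 37 C in HBSS/10 mM HEPES/0.1% Tween-20 buffer; beta-galactosidase complementation read by luminescence after 1 h at ambient temperature. Dopamine 57 uM final (EC100) as control.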
D3 arrestin ag = qHTS of D3 Dopamine Receptor Agonist: D3 Dopamine Receptor B-arrestin Agonist Confirmatory Assay; Potency, µM (series often up to 76.9 µM), hits mostly activators; shares compounds with D2 ag-1; AID 720506, 2013; DiscoveRx D3 beta-arrestin cells, luminescence, 90 min; 4% of 2,300 active; further: nearly all actives have a fitted effect of over 70% in size
D2 ag-3 = qHTS of D3 Dopamine Receptor Agonist: D2 Dopamine Receptor B-arrestin Agonist Counterscreen | DiscoveRx PathHunter D2 beta-arrestin, luminescence, 90 min; response scale: percent relative to full dopamine signal | 5.9% of 2,300 active | shares compounds with D2 ag-1 | Potency, µM (titrated, usually from 76.9 µM), hits mostly activators; further: nearly all actives have a fitted effect of over 70% in size
Numbers stand for hits; n = inactive; u = inconclusive; x = no result shown. A selection: hits, their analogues and other compounds. The true share with any hit is near 2.5%. Unless noted, the call rests on the fitted dose curve; in most records, active means well fitted curve in the direction sought with a large enough effect; inconclusive means small, poorly fitted or top-dose-only effect, or another doubt; inactive means no such curve, though single readings can be large; an effect the other way counts as inactive or inconclusive.

SMILES	D2 PAM-1	Anesthetic bind	D2 antagonist	D2 PAM-2	D2 ag-1	D2 ag-2	D3 arrestin ag	D2 ag-3
COc1ccc([C@H]2CC(=O)C=C(c3cc(F)ccc3F)C2)cc1OC	n	x	n	n	n	n	n	n
COc1cccc(CC(=O)OCC(=O)NC(C)c2ccc(F)cc2)c1 (stereo unspecified)	n	x	n	n	n	n	n	n
COc1ccccc1N1CCN(S(=O)(=O)CCNC(=O)COc2ccccc2)CC1	x	x	x	n	x	n	x	x
COc1ccc(NC(=O)CCn2c(=O)c3cccn3c3ccccc32)c(OC)c1	n	n	n	u	n	n	x	x
CCCCCCc1cc2cc(S(=O)(=O)c3ccc(F)c(Cl)c3)c(=O)oc2cc1O	n	n	n	n	34	n	28µM	u
COc1ccc(-c2cccc(NS(=O)(=O)c3cc([N+](=O)[O-])ccc3Cl)c2)nn1	n	x	n	n	n	n	x	x
Cc1ccc(Nc2nc(N)nc(CN3CCN(C(=O)c4ccco4)CC3)n2)cc1Cl	n	u	38	n	67	u	n	u
COC(=O)C1CCN(Cc2cc(=O)oc3cc(OC)ccc23)CC1	n	n	n	n	56	n	u	u
CC(C)NC(=O)c1ccc(N2CCOCC2)nc1	n	n	n	n	n	n	x	x
Cc1nc2ccccc2nc(=O)c1NNc1ccccc1	n	n	n	n	75.2	n	n	n
CN1CC(c2ccc(C#N)cc2)C2(COc3ccccc3C2=O)C12C(=O)Nc1ccccc12 (stereo unspecified)	n	n	n	n	n	n	x	x
CCn1c2ccccc2c2cc(CN3CCN(C(=O)c4ccco4)CC3)ccc21	n	u	n	n	n	n	u	n
N#Cc1c(Cl)cccc1N1CCCC1	n	n	n	n	n	n	x	x
C[C@@H]1O[C@@H](O[C@H]2[C@H](O)[C@@H](O)[C@H](Oc3c(-c4ccc(O)c(O)c4)oc4cc(O)cc(O)c4c3=O)O[C@@H]2CO)[C@H](O)[C@H](O)[C@H]1O	n	x	n	n	n	n	n	n
COc1ccc(Nc2sc(C(=O)c3ccc(Cl)cc3)c(N)c2C(=O)Nc2ccccc2OC)cc1	n	u	n	n	n	n	n	n
CC(=O)c1ccc(OC(C)C(=O)OCC(=O)NCCc2ccccc2)cc1 (stereo unspecified)	n	x	n	n	n	n	n	n
CCCNC(=O)c1c(NC(=O)c2ccc(C)cc2)sc2c1CCCCC2	n	n	x	x	n	x	x	x
O=C(NCC1CCCO1)C(=O)NCC(c1ccco1)N1CCN(c2ccccc2F)CC1 (stereo unspecified)	n	n	48	n	58	n	32µM	u
CN(C)S(=O)(=O)c1ccc(Cl)c(C(=O)Nc2ccccc2[N+](=O)[O-])c1	n	n	n	n	n	n	x	x
Nc1nc(CN2CCN(c3ccccc3F)CC2)nc(Nc2ccccc2)n1	n	u	47.3	n	60.3	n	n	n
COc1cccc2cc(C(=O)NCc3ccc(F)cc3)c(=N)oc12	n	n	n	n	n	n	x	x
CC(C)C(=O)Nc1ccc(-c2csc(-c3ccccc3)n2)cc1	n	n	n	n	n	n	x	x
COc1ccc(NS(=O)(=O)c2cccc(NC(=O)c3ccccn3)c2)cc1	n	n	n	n	n	n	x	x
COc1ccc(C(=O)NCC2OCCc3ccccc32)cc1 (stereo unspecified)	n	n	n	n	n	n	x	x
COc1ccc(C(=O)C2CCCN(Cc3cc(Cl)ccc3O)C2)c(OC)c1 (stereo unspecified)	n	n	n	n	n	n	x	x
SMILES	D2 PAM-1	Anesthetic bind	D2 antagonist	D2 PAM-2	D2 ag-1	D2 ag-2	D3 arrestin ag	D2 ag-3
Cn1c(N2CCN(C(c3ccccc3)c3ccccc3)CC2)nc2ccccc21	n	n	n	n	n	n	x	x
CCS(=O)(=O)c1ccc(O)c(NC(=O)/C=C/c2ccccc2)c1	n	n	n	n	n	n	x	x
N#Cc1cccc(NC(=O)c2cc(C3CCCCN3C(=O)C3CC3)on2)c1 (stereo unspecified)	x	x	x	n	x	n	x	x
O=S(=O)(NCCSc1ccccc1)c1ccc2c(c1)OCCO2	n	u	n	n	n	n	x	x
C=CC[C@@H](Cc1ccc(F)cc1)C(=O)OC[C@H]1CCCN1C(=O)[C@H](CC=C)CC(=O)NCCO	x	x	x	n	x	n	x	x
COC(Cn1c(C)c(C(C)=O)c(C(C)=O)c1C)OC	n	n	n	n	n	n	x	x
CCC(=O)Nc1ccc2c(c1)nc(CCN1CCC(C)CC1)n2C	n	n	n	n	n	n	x	x
Cc1ccc(OCCC(=O)OCC(=O)N2CCN(S(=O)(=O)c3ccc(C)cc3C)CC2)cc1	n	x	n	n	n	n	x	x
COC(=O)c1cc(Oc2ccc(C(=O)OC)cc2N)cc(C(=O)OC)c1	x	n	n	n	n	n	x	x
CCc1ccc(NC(=O)CNC(=O)c2nn(-c3ccc(OC)cc3)c(=O)c3ccccc23)cc1	n	n	n	n	n	n	x	x
CCOc1cc(NC(=S)NCc2ccco2)c(OCC)cc1NC(=O)CC	n	n	n	n	n	n	x	x
COc1ccccc1OCC(=O)NC1CCSc2ccccc21 (stereo unspecified)	n	x	n	n	n	n	n	n
CCCOc1ccc2[nH]c(C(=O)N/N=C/c3cc(OC)c(OC)c(OC)c3)cc2c1	n	n	n	n	n	n	x	x
COc1ccc(CCC(=O)OCC(=O)N2CCN(S(=O)(=O)c3ccc(C)cc3C)CC2)cc1	n	x	n	n	n	n	n	n
CC(=O)Nc1ccc(C2=CC(=O)CC(C)(C)C2)cc1	n	x	n	n	n	n	n	n
